# From the supplement of paper PMC12282887
# ± gives the standard deviation of the averaged measurements.
# Experiments:
# Experiment in all cases: promoter activity interaction Z-score (Lux/OD deviation from empty-vector control); higher = stronger promoter induction by the compound
# [1] = tested on: E. coli BW25113 acrABp lux reporter
# Method in brief: (§1)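 Four 1:2 dilutions of each compound were tested in biological duplicates on E. coli BW25113 carrying low-copy luxCDABE promoter reporters, either wild type or deleted for one of three genes. Cultures of 40 µl LB Lennox in 384-well plates were kept at 37°C and read for OD600 and luminescence every 30 min for 12 h. Integration windows were 0–8 h for wild type and 1–9 h for deletion strains, and wells under 10% of the median growth value were discarded. The score is a Z-transformed residual of growth-normalised luminescence relative to a control fit.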
# [2] = tested on: E. coli BW25113 micFp lux reporter
# Method in brief: as §1
# [3] = tested on: E. coli BW25113 ompFp lux reporter
# Method in brief: as §1
# [4] = tested on: E. coli BW25113 robp lux reporter
# Method in brief: as §1
# [5] = tested on: E. coli BW25113 soxSp lux reporter
# Method in brief: as §1
# [6] = tested on: E. coli BW25113 tolCp lux reporter
# Method in brief: as §1
# [7] = 0.073 µg/ml, genetic background: wild type
# [8] = 0.073 µg/ml, genetic background: ΔmarA
# [9] = 0.073 µg/ml, genetic background: Δrob
# [10] = 0.073 µg/ml, genetic background: ΔsoxS
# [11] = 0.15 µg/ml, genetic background: wild type
# [12] = 0.15 µg/ml, genetic background: ΔmarA
# [13] = 0.15 µg/ml, genetic background: Δrob
# [14] = 0.15 µg/ml, genetic background: ΔsoxS
# [15] = 0.29 µg/ml, genetic background: wild type
# [16] = 0.29 µg/ml, genetic background: ΔmarA
# [17] = 0.29 µg/ml, genetic background: Δrob
# [18] = 0.29 µg/ml, genetic background: ΔsoxS
# [19] = 0.58 µg/ml, genetic background: wild type
# [20] = 0.58 µg/ml, genetic background: ΔmarA
# [21] = 0.58 µg/ml, genetic background: Δrob
# [22] = 0.58 µg/ml, genetic background: ΔsoxS
structure (smiles),measurement,setting,value
COc1cc(Cc2cnc(N)nc2N)cc(OC)c1OC [Trimethoprim],promoter activity interaction Z-score,[1]; [7],0.0131 ± 0.34
same,promoter activity interaction Z-score,[1]; [8],-0.307 ± 0.0077
same,promoter activity interaction Z-score,[1]; [9],-0.0611 ± 0.045
same,promoter activity interaction Z-score,[1]; [10],-0.429 ± 0.0073
same,promoter activity interaction Z-score,[1]; [11],0.297 ± 0.54
same,promoter activity interaction Z-score,[1]; [12],1.43 ± 0.76
same,promoter activity interaction Z-score,[1]; [13],0.162 ± 0.041
same,promoter activity interaction Z-score,[1]; [14],-0.000323 ± 0.14
same,promoter activity interaction Z-score,[1]; [15],0.6 ± 0.73
same,promoter activity interaction Z-score,[1]; [16],-0.763 ± 0.81
same,promoter activity interaction Z-score,[1]; [17],0.526 ± 0.19
same,promoter activity interaction Z-score,[1]; [18],0.701 ± 0.81
same,promoter activity interaction Z-score,[1]; [19],0.577 ± 0.46
same,promoter activity interaction Z-score,[1]; [20],-0.476 ± 0.038
same,promoter activity interaction Z-score,[1]; [21],1.39 ± 0.35
same,promoter activity interaction Z-score,[1]; [22],0.448 ± 0.78
same,promoter activity interaction Z-score,[2]; [7],0.711 ± 0.12
same,promoter activity interaction Z-score,[2]; [8],0.728 ± 0.027
same,promoter activity interaction Z-score,[2]; [9],0.665 ± 0.28
same,promoter activity interaction Z-score,[2]; [10],0.533 ± 0.23
same,promoter activity interaction Z-score,[2]; [11],1.86 ± 0.14
same,promoter activity interaction Z-score,[2]; [12],1.1 ± 0.14
same,promoter activity interaction Z-score,[2]; [13],1.29 ± 0.44
same,promoter activity interaction Z-score,[2]; [14],0.842 ± 0.36
same,promoter activity interaction Z-score,[2]; [15],2.75 ± 0.96
same,promoter activity interaction Z-score,[2]; [16],1.9 ± 0.074
same,promoter activity interaction Z-score,[2]; [17],2.28 ± 0.79
same,promoter activity interaction Z-score,[2]; [18],1.33 ± 0.41
same,promoter activity interaction Z-score,[2]; [19],0.997 ± 0.95
same,promoter activity interaction Z-score,[2]; [20],0.388 ± 0.61
same,promoter activity interaction Z-score,[2]; [21],1.15 ± 0.38
same,promoter activity interaction Z-score,[2]; [22],0.825 ± 0.16
same,promoter activity interaction Z-score,[3]; [7],-0.322 ± 0.3
same,promoter activity interaction Z-score,[3]; [8],-1.17 ± 0.5
same,promoter activity interaction Z-score,[3]; [9],-0.297 ± 0.54
same,promoter activity interaction Z-score,[3]; [10],-0.129 ± 0.65
same,promoter activity interaction Z-score,[3]; [11],0.109 ± 0.39
same,promoter activity interaction Z-score,[3]; [12],-0.477 ± 0.78
same,promoter activity interaction Z-score,[3]; [13],0.244 ± 0.7
same,promoter activity interaction Z-score,[3]; [14],0.51 ± 0.81
same,promoter activity interaction Z-score,[3]; [15],0.0831 ± 0.67
same,promoter activity interaction Z-score,[3]; [16],-1.9 ± 0.61
same,promoter activity interaction Z-score,[3]; [17],-0.0302 ± 1
same,promoter activity interaction Z-score,[3]; [18],0.395 ± 1.3
same,promoter activity interaction Z-score,[3]; [19],-0.896 ± 0.32
same,promoter activity interaction Z-score,[3]; [20],-0.897 ± 0.46
same,promoter activity interaction Z-score,[3]; [21],0.0886 ± 0.83
same,promoter activity interaction Z-score,[3]; [22],-1.15 ± 0.39
same,promoter activity interaction Z-score,[4]; [7],0.791 ± 0.3
same,promoter activity interaction Z-score,[4]; [8],0.875 ± 0.23
same,promoter activity interaction Z-score,[4]; [9],2.11 ± 0.058
same,promoter activity interaction Z-score,[4]; [10],0.238 ± 1.1
same,promoter activity interaction Z-score,[4]; [11],3.64 ± 0.82
same,promoter activity interaction Z-score,[4]; [12],3.37 ± 0.44
same,promoter activity interaction Z-score,[4]; [13],4.81 ± 0.7
same,promoter activity interaction Z-score,[4]; [14],2.16 ± 0.27
same,promoter activity interaction Z-score,[4]; [15],7.43 ± 2.3
same,promoter activity interaction Z-score,[4]; [16],5.16 ± 0.16
same,promoter activity interaction Z-score,[4]; [17],8.88 ± 0.31
same,promoter activity interaction Z-score,[4]; [18],5.55 ± 0.44
same,promoter activity interaction Z-score,[4]; [19],3.89 ± 0.063
same,promoter activity interaction Z-score,[4]; [20],4.6 ± 5.3
same,promoter activity interaction Z-score,[4]; [21],3.21 ± 0.23
same,promoter activity interaction Z-score,[4]; [22],2.01 ± 1.6
same,promoter activity interaction Z-score,[5]; [7],-0.0844 ± 0.22
same,promoter activity interaction Z-score,[5]; [8],0.118 ± 0.2
same,promoter activity interaction Z-score,[5]; [9],0.163 ± 0.18
same,promoter activity interaction Z-score,[5]; [10],-0.116 ± 0.24
same,promoter activity interaction Z-score,[5]; [11],0.261 ± 0.11
same,promoter activity interaction Z-score,[5]; [12],0.204 ± 0.1
same,promoter activity interaction Z-score,[5]; [13],0.486 ± 0.39
same,promoter activity interaction Z-score,[5]; [14],0.169 ± 0.29
same,promoter activity interaction Z-score,[5]; [15],0.521 ± 0.032
same,promoter activity interaction Z-score,[5]; [16],0.796 ± 0.022
same,promoter activity interaction Z-score,[5]; [17],0.986 ± 0.72
same,promoter activity interaction Z-score,[5]; [18],0.663 ± 0.23
same,promoter activity interaction Z-score,[5]; [19],1.34 ± 0.14
same,promoter activity interaction Z-score,[5]; [20],2.96 ± 0.38
same,promoter activity interaction Z-score,[5]; [21],2.69 ± 1.1
same,promoter activity interaction Z-score,[5]; [22],-0.0409 ± 0.74
same,promoter activity interaction Z-score,[6]; [7],0.67 ± 0.48
same,promoter activity interaction Z-score,[6]; [8],-0.632 ± 0.36
same,promoter activity interaction Z-score,[6]; [9],-0.116 ± 0.95
same,promoter activity interaction Z-score,[6]; [10],-0.559 ± 0.21
same,promoter activity interaction Z-score,[6]; [11],0.553 ± 0.46
same,promoter activity interaction Z-score,[6]; [12],-0.336 ± 0.28
same,promoter activity interaction Z-score,[6]; [13],0.749 ± 0.87
same,promoter activity interaction Z-score,[6]; [14],2.3 ± 2.1
same,promoter activity interaction Z-score,[6]; [15],1.84 ± 0.19
same,promoter activity interaction Z-score,[6]; [16],2.71 ± 0.84
same,promoter activity interaction Z-score,[6]; [17],1.92 ± 0.38
same,promoter activity interaction Z-score,[6]; [18],2.4 ± 1.6
same,promoter activity interaction Z-score,[6]; [19],1.85 ± 0.094
same,promoter activity interaction Z-score,[6]; [20],0.798 ± 2
same,promoter activity interaction Z-score,[6]; [21],1.4 ± 0.83
same,promoter activity interaction Z-score,[6]; [22],0.494 ± 0.71
